Pf growth 48h: inhibits P. falciparum growth in the first generation, 48 h. P. falciparum luciferase growth in erythrocytes, 48 h. Potency, µM (top dose mostly 28.7 µM), usual class: inhibitors. 5.9% of 310,000 active. AID 504832
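Luciferase-expressing parasites in RBCs, 2% Hct / 0.1% parasitemia final; RPMI 1640 + 0.5% Albumax; 37 C, 5% CO2, one generation; luminescence read-out, lower signal = inhibition.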
HCV inh: inhibitors of hepatitis C virus infection; Huh7.5.1 HCVcc-Cre infection, luciferase reporter, 44 h; Potency, µM (top dose mostly 41.8 µM), usual class: inhibitors; 3.4% of 340,000 active
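Infectious HCVcc-Cre (~0.5 moi) was added to cells just after compound, with cells seeded 4 h earlier at 1,000 per well. Luciferase activity after 44 h culture reported infection; substrate was incubated 15 min at room temperature before reading.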
Pf growth 96h: P. falciparum growth inhibition at 96 hours | P. falciparum luciferase reporter growth, 96 h | Potency, µM (highest dose often 28.7 µM), hits mostly inhibitors | 6.9% of 320,000 active | AID 504834
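Plates of compound plus infected erythrocytes (2% hematocrit, 0.05% parasitemia final) incubate 96 hours, 37 C, 5% CO2. Detection reagent added; reduced luminescence from the parasites' luciferase reporter flags inhibition.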
AMA1-RON2 inh: disrupts binding of P. falciparum AMA1 to RON2; AlphaScreen AMA1-biotinylated RON2 peptide binding; Potency, µM (titrated, usually from 58.2 µM), hits mostly inhibitors; 0.2% of 360,000 active; AID 720542; note: nearly all actives have a fitted effect of over 45% in size
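AMA1 (3D7) with his tag at 25 nM final met compounds first, then biotinylated RON2 peptide at 25 nM; detection used donor plus acceptor beads, 10 µg/mL apiece, read by AlphaScreen after 30 min at room temperature.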
Large screens that a line does not name were inactive. Shown are actives, neighbours in structure and some others; about 11% of the full set was active somewhere. Calls come from the whole dose curve; as a rule, active = well fitted curve in the direction sought with a large enough effect; inconclusive = small, poorly fitted or top-dose-only effect, or another doubt; inactive = no such curve, though single readings can be large; an effect the other way counts as inactive or inconclusive.

O=C(Nc1cccnc1)C1CCN(S(=O)(=O)c2ccc(Cl)cc2)CC1	none
O=S(=O)(Nc1ccc(-n2cnnn2)cc1)c1ccc(F)c(F)c1F	none
CCOc1ccc(-n2c(SCc3ccc(C#N)cc3)nnc2-c2cccnc2)cc1	Pf growth 48h inconclusive
COc1ccc(Cc2n[nH]c(=S)o2)cc1	Pf growth 96h inconclusive
NC(=S)N/N=C1\CC(n2nnn(-c3cccc(Cl)c3)c2=S)C2COC1O2 (stereo unspecified)	none
Cc1cc(C)cc(N2CC(C(=O)OCC(=O)Nc3cc(C)on3)CC2=O)c1 (stereo unspecified)	Pf growth 96h inconclusive
Cc1cccn2c(=O)c3cc(C(=O)NC4CCCCC4)c(=N)n(Cc4ccccc4)c3nc12	Pf growth 96h inconclusive
C/C(=N\NC(=S)NC1CCCCC1)c1cccc(Br)c1	Pf growth 48h 1µM, Pf growth 96h 0.47µM
COC(=O)c1cn(C(=O)c2ccccc2)c2ccccc12	none
O=C(OCc1c(F)cccc1Cl)c1cc([N+](=O)[O-])ccc1N1CCOCC1	Pf growth 48h inconclusive, HCV inh 11µM, AMA1-RON2 inh inconclusive
NS(=O)(=O)c1cccc(NC(=O)COC(=O)C2(c3cccc(F)c3)CCCC2)c1	none
Cc1ccc2c(=O)n3c(nc2c1)C(C)NC(=O)c1cccnc1-3 (stereo unspecified)	none (no result: Pf growth 48h, HCV inh, Pf growth 96h)
Cc1oc(=O)oc1CN1CCN(c2cc3c(cc2F)c(=O)c(C(=O)O)c2n3C(C)S2)CC1 (stereo unspecified)	Pf growth 48h 2.4µM, Pf growth 96h 1.7µM (no result: HCV inh, AMA1-RON2 inh)
O=C(NCCCCNC(=O)c1ccc(F)cc1)c1ccc(F)cc1	Pf growth 96h 2.62µM
CC(C)N(C(=O)CSc1nnc(NC(=O)C2CCC2)s1)C(C)C	Pf growth 48h 6.6µM, Pf growth 96h inconclusive
O=C(Nc1ccc(F)cc1)C(c1ccnc2ccccc12)N1CCN(CC(=O)N2CCCC2)CC1 (stereo unspecified)	none (no result: Pf growth 48h, HCV inh, Pf growth 96h)
CCOc1ccc(-c2nnc(SCC(=O)Nc3ccc4c(c3)c3ccccc3n4CC)n2N)cc1	HCV inh 4µM, Pf growth 96h inconclusive, AMA1-RON2 inh inconclusive
O=C(OCCc1ccccc1)c1cc(O)c(O)c(O)c1	HCV inh inconclusive, AMA1-RON2 inh inconclusive
Cc1ccc(C)c(C(Nc2ccccc2)c2ccc3ccc(C)nc3c2O)c1 (stereo unspecified)	none (no result: Pf growth 48h, HCV inh, Pf growth 96h)
CCOc1ccccc1NC(=O)C1CCCN1C(=O)OCc1ccccc1 (stereo unspecified)	HCV inh inconclusive, Pf growth 96h 9.3µM
CNC(=S)NNC(=O)c1c(C)nc2cc(C)ccn12	none
NC(=O)NC(=O)CC1S/C(=N/N=C2/NC(=O)CS2)NC1=O (stereo unspecified)	none
COc1ccc(N2CCN(c3ccc(NC(=O)NN)cc3)CC2)cc1	Pf growth 96h 12µM
CN(Cc1ccc2c(c1)OCO2)C(=O)c1cc(-c2ccccc2)c(N2CCOCC2)s1	Pf growth 48h inconclusive, HCV inh 10µM, Pf growth 96h inconclusive
COc1ccccc1N=Nc1ccc(O)c2ncccc12	Pf growth 48h 2.9µM, HCV inh 2.2µM
CC(=O)c1ccc(NC(=O)CSc2nnc(-c3ccco3)c(-c3ccco3)n2)cc1	HCV inh inconclusive, AMA1-RON2 inh inconclusive
O=C(COc1ccc(Cl)cc1)N1CCCC1	none
COC(=O)C1=C(C)NC(C)=C(C(=O)OC)C1c1ccc(C)o1	none
O=C(N/N=C/C(Cl)=C/c1ccc([N+](=O)[O-])cc1)C(=O)Nc1ccc(C(=O)O)cc1	Pf growth 48h 11.7µM, Pf growth 96h inconclusive
CCOC(=O)c1nn(-c2ccc(Cl)cc2)c2nc(-c3ccc(C)cc3)c(C#N)c(=O)n12	Pf growth 48h 9.3µM (no result: Pf growth 96h)
CN(C)N1C(N)=C(C#N)C(c2ccsc2)C2=C1CC(C)(C)CC2=O (stereo unspecified)	none
Cc1ccc(C(c2cc(Br)ccc2O)N2CCSCC2)cc1 (stereo unspecified)	Pf growth 48h 9.28µM, Pf growth 96h 14.7µM
CN1CCN(Cc2nc3ccccc3c(=O)n2Cc2nc(-c3cccc([N+](=O)[O-])c3)cs2)CC1	Pf growth 48h inconclusive, HCV inh 2.5µM, Pf growth 96h 2.3µM
Cc1ccc(N=Cc2cccc(O)c2O)c(C)c1	Pf growth 48h inconclusive, Pf growth 96h 12µM (no result: HCV inh, AMA1-RON2 inh)
CCCCCCCNC(=O)C1(CC2CC(c3ccccc3)=NO2)CCNCC1 (stereo unspecified)	Pf growth 48h 12µM, HCV inh 10µM, Pf growth 96h inconclusive
O=C1NC(Cc2ccccc2)c2nc3ccc(Cl)cc3c(=O)n2-c2ccccc21 (stereo unspecified)	none (no result: Pf growth 48h, Pf growth 96h, AMA1-RON2 inh)
CCc1n(CC(O)COCC2CC=CCC2)c2ccccc2[n+]1C (stereo unspecified)	Pf growth 48h inconclusive
O=C(NCc1ccc(F)cc1)c1c2c(nc3ccccc13)CCN(Cc1ccccc1)C2	Pf growth 48h inconclusive
Cc1c(CCOC(=O)CC23CC4CC(CC(C4)C2)C3)sc[n+]1CC(=O)c1ccccc1	Pf growth 48h 13.1µM, HCV inh 11.2µM
O=C(NCC(=O)N(CCc1ccccc1)C(C(=O)NC1CCCC1)c1cccnc1)c1ccco1 (stereo unspecified)	Pf growth 48h 14.7µM
O=C(CSc1nnc(-c2ccco2)n1Cc1ccccc1)c1ccccc1	Pf growth 96h inconclusive
COc1ccc(/C(C)=N/NC(=S)NCCc2ccccc2)c(O)c1	Pf growth 48h 0.41µM, HCV inh inconclusive, Pf growth 96h inconclusive
CCOc1ccc(-n2c(SCc3ccc([N+](=O)[O-])cc3)nnc2-c2ccc(OC)cc2)cc1	Pf growth 48h inconclusive, HCV inh inconclusive, Pf growth 96h 8.3µM
COCCNC(=S)N1CCN(c2nc(-c3cccc(OC)c3)cs2)CC1	HCV inh 12.6µM, Pf growth 96h inconclusive
O=C(COC(=O)c1c2c(nc3ccccc13)CCN(Cc1ccccc1)C2)Nc1c(F)cccc1F	HCV inh inconclusive, Pf growth 96h 10µM
COc1ccc(CC(=O)NCCc2ccc(S(N)(=O)=O)cc2)cc1	none (no result: Pf growth 48h)
CCOc1ccc(C(C)NC(=O)c2ccccc2OCc2c(C)noc2C)cc1OCC (stereo unspecified)	Pf growth 48h inconclusive, Pf growth 96h 6.6µM (no result: HCV inh)
CCCCN(C(=O)c1cc(S(=O)(=O)N2CCOCC2)ccc1Cl)c1c(N)n(CC(C)C)c(=O)[nH]c1=O	none
Cn1cc(CN2CCCC(C(=O)Nc3cccc(-c4cc5ccccc5[nH]4)c3)C2)cn1 (stereo unspecified)	Pf growth 48h inconclusive, HCV inh 7.1µM
O=C(C1=C[C@H](c2csc3ccccc23)C[C@H](OCc2ccc(CO)cc2)O1)N1CCN(Cc2ccccc2)CC1	Pf growth 48h inconclusive, HCV inh inconclusive, Pf growth 96h 9.3µM, AMA1-RON2 inh inconclusive
CC(Oc1ccc(Br)cc1)C(=O)N1CCc2ccccc21 (stereo unspecified)	Pf growth 48h 1.47µM
Cc1ccn2c(CNCC3OCCc4ccccc43)c(C(=O)N3CCCCCC3)nc2c1 (stereo unspecified)	Pf growth 48h inconclusive
